# PubChem BioAssay AID1376 (SRMLSC, 2008)
# The campaign covered roughly 220,000 compounds. About 530 (0.24%) were called active. This is one part of a sample in which actives are shown more often than they occur. No stated cut-off is given here; in the data, active means inhibition above about 13%; inconclusive means no clear call, values can overlap the other calls; inactive means below that. Measured potencies and affinities stand elsewhere.
# Molecular target: Bifunctional protein GlmU (Mycobacterium tuberculosis (strain ATCC 25618 / H37Rv)) (UniProt P9WMN3)
# Assay: inhibition of mycobacterial GlmU enzyme – biochemical, glucosamine-1-phosphate acetyltransferase (AID 1376);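 further: 0% = complete reaction with vehicle and 100% = reaction without substrate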
# Details: M. tuberculosis GlmU acetyltransferase enzyme assay; active compounds read high;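 tested at 30 µM in the primary screen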
# Chain of Bifunctional protein GlmU (Mycobacterium tuberculosis (strain ATCC 25618 / H37Rv)) (P9WMN3 whole entry, looked up): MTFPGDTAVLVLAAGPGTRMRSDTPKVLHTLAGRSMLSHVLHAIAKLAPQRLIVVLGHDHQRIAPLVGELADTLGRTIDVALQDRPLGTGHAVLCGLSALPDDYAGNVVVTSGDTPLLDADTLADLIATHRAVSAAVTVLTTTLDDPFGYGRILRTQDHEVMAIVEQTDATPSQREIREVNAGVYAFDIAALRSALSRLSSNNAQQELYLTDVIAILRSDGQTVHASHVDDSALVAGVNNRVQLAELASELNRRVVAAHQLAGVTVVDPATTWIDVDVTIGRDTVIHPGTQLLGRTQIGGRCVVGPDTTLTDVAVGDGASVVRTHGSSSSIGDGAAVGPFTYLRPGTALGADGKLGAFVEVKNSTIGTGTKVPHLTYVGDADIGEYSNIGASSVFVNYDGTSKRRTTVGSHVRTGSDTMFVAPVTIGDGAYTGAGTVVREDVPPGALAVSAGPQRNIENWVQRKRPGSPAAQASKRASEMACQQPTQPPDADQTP
row,Structure (SMILES),inhibition
1,N#Cc1ccc2ccn(CC(=O)NC3CCCCCC3)c2c1,6.23% (inactive)
2,O=C(O)C(Cc1cc(Cl)ccc1Cl)Sc1nc2ccccc2[nH]1 (configuration not stated),-6.33% (inactive)
3,CSc1nc(Cl)cc(N2CCOCC2)n1,3.3% (inactive)
4,COc1ccc(C(=O)N/N=C(\C)c2ccc3c(c2)C2C=CCC2C(c2ccccc2)N3)cc1 (configuration not stated),7.99% (inactive)
5,O=C(/C=C/c1ccco1)Nc1cc(Cl)ccc1C(=O)O,13% (active)
6,CC(OC(=O)c1ccco1)C(=O)NC1CCCCC1 (configuration not stated),-0.47% (inactive)
7,CCNc1nc(N2CCCCC2)nc(-n2nnc(C(=O)OCC)c2C)n1,13.5% (active)
8,O=C(O)c1cc(-c2ccc(/C=C3\NC(=O)N(c4ccc(Cl)cc4)C3=O)o2)ccc1Cl,27% (active)
9,Cc1ccc(/C=N/Nc2ccc(C(=O)O)cc2)o1,0.55% (inactive)
10,O=[N+]([O-])c1c(N2CCN(CCO)CC2)nc2ccccn12,15.2% (active)
11,O=[N+]([O-])c1ccc2c(c1)oc1ccccc12,0.45% (inactive)
12,Cc1ccc(C(=O)NCC(=O)OCC(=O)c2ccc(C)c([N+](=O)[O-])c2)cc1,-3.78% (inactive)
13,COC(=O)CNC(=O)C1Nc2ccccc2C2C=CCC12 (configuration not stated),3.22% (inactive)
14,N#C/C(=C\c1ccc([N+](=O)[O-])o1)c1nc2ccccc2[nH]1,-6.95% (inactive)
15,CCOc1cc(/C=C2/SC(=S)NC2=O)ccc1OC(=O)c1ccco1,1.76% (inactive)
16,Cc1ccccc1S(=O)(=O)NC1OC(=O)C(Cl)=C1Cl (configuration not stated),9.45% (inactive)
17,COCCCN1C(=O)CS/C1=N\S(=O)(=O)c1ccccc1,5.52% (inactive)
18,CC(C(=O)NN)n1nnc(N2CCOCC2)n1 (configuration not stated),-4.73% (inactive)
19,Cc1ccc(SC(C)c2nc(-c3ccncc3)no2)cc1 (configuration not stated),5.19% (inactive)
20,COc1nc(-c2ccccc2)ccc1-c1noc(-c2cccs2)n1,-3.99% (inactive)
21,Nc1nc(SCC(=O)NCc2ccccc2)n[nH]1,0.23% (inactive)
22,CCC(C)C1NC(=S)N(C2CCCCC2)C1=O (configuration not stated),15.5% (active)
23,COC(=O)c1ccc(S(=O)(=O)N2CCN(C)CC2)n1C,-8.72% (inactive)
24,CCN(CC)S(=O)(=O)c1ccc(NC(=O)COC(=O)c2ccc(-n3nc(C)cc3C)cc2)cc1,2.95% (inactive)
25,O=C(NCC(=O)N(c1ccccc1)C(C(=O)NC1CCCCC1)c1cccnc1)c1cccs1 (configuration not stated),-3.93% (inactive)

row,Structure (SMILES),inhibition
1,CNC(=S)N1CCN(C(=O)c2ccco2)CC1,2.06% (inactive)
2,CC(NC(=O)CSC(=S)N(C)C)C12CC3CC(CC(C3)C1)C2 (configuration not stated),2.22% (inactive)
3,CC(=O)Nc1ccc(NS(=O)(=O)c2ccc(Cl)c(C(=O)O)c2)cc1,-0.86% (inactive)
4,O=C(NNS(=O)(=O)c1cc(Cl)cc(Cl)c1)c1sccc1-n1cccc1,13.9% (active)
5,Clc1ccc(Cn2cnc3ccccc32)cc1,-0.58% (inactive)
6,Cc1ccc(S(=O)(=O)N(C)C)cc1NC(=S)NC(=O)C12CC3CC(CC(C3)C1)C2,-3.56% (inactive)
7,Nc1cc(C(=O)O)ccc1Nc1ccccc1,-4.84% (inactive)
8,Cc1cc(N2CCN(C(=O)c3ccco3)CC2)n2nc(-c3cccc(Cl)c3)cc2n1,14.1% (active)
9,CNC(=O)COC(=O)CCC(=O)c1cccs1,4.98% (inactive)
10,O=c1[nH]c(/C=C\c2cccs2)nc(O)c1[N+](=O)[O-],2.4% (inactive)
11,Cc1ccc(CCNC(=O)CN(C)S(=O)(=O)c2ccc3c(c2)c(=O)n(C)c(=O)n3C)cc1,2.34% (inactive)
12,O=C(CN(Cc1ccccc1)S(=O)(=O)c1ccccc1)N/N=C/c1ccccc1C(=O)O,1.89% (inactive)
13,N#Cc1c2c(c(NCCN3CCOCC3)n3c1nc1ccccc13)CCCC2,6.82% (inactive)
14,CCCCOc1ccc(Cc2n[nH]c(=S)n2N)cc1,12.8% (active)
15,O=C(CC1C(=O)N(c2ccccc2)C(=O)N1Cc1ccco1)Nc1ccccc1 (configuration not stated),0.18% (inactive)
16,CCCCn1c(SCC(=O)N2CCCCC2C)nc2cc(S(N)(=O)=O)ccc21 (configuration not stated),-1.4% (inactive)
17,O=C(O)c1cc([N+](=O)[O-])ccc1C(=O)Nc1ccccc1,0.35% (inactive)
18,O=C(/C=C/c1ccco1)Nc1ccccc1C(=O)Nc1cccc(C(=O)O)c1,3.1% (inactive)
19,COc1ccc(Cl)cc1N(C(C)C(=O)NC1CCCC1)S(C)(=O)=O (configuration not stated),-1.06% (inactive)
20,Cn1c2ccccc2c2cc(C(=O)N3CCOCC3)sc21,5.13% (inactive)
21,Cc1cc2c3ccccc3ncn2n1,4.82% (inactive)
22,O=S1(=O)c2ccccc2N=NN1Cc1cc(Cl)cc(Cl)c1,3.2% (inactive)
23,CCOC(=O)C1(C)C=C(Nc2ccc(O)cc2)C(=O)N1c1ccc(O)cc1 (configuration not stated),9.21% (inactive)
24,CCOc1ccc(Br)cc1S(=O)(=O)N1CCCC1,-3.03% (inactive)
25,CC1CCC/C(=N/Nc2nc3ccccc3s2)C1 (configuration not stated),1.47% (inactive)

row,Structure (SMILES),inhibition
1,Fc1ccc(OCc2nc3ccccc3s2)cc1,0.65% (inactive)
2,CNc1cc(Cl)c2nonc2c1[N+](=O)[O-],11.9% (inactive)
3,CC(C)(C)NCC(O)COc1ccc(Br)cc1 (configuration not stated),-5.25% (inactive)
4,CSC1=NSC2=NC(=O)/C(=C/c3coc4ccccc4c3=O)C(=N)N12,8.95% (inactive)
5,CCN(CC)C(=O)Cc1c(O)c2ccccc2[nH]c1=O,1.17% (inactive)
6,CCn1cnc2c1c(=O)n(CC(=O)Nc1ccc3c(c1)OC(F)(F)O3)c(=O)n2Cc1ccccc1,-4.42% (inactive)
7,Cc1ccc(N2C(=O)CS/C2=C(\C(Cl)=C(Cl)Cl)[N+](=O)[O-])cc1,12.9% (active)
8,CC12CCC(C(=O)NCCc3ccccc3)(OC1=O)C2(C)C (configuration not stated),0.84% (inactive)
9,Cc1ccc2c(c1)sc1nc(=O)n(-c3ccccc3)c(=O)n12,4.71% (inactive)
10,CCOc1ccc(OCC(=O)c2c(O)c3ccccc3oc2=O)cc1,14.2% (active)
11,Cc1cc(N2CCC(C(=O)NC3CCCCC3)CC2)nc(-c2ccccc2)n1,13.9% (active)
12,Nc1ccc(Nc2ccccc2)c(Cl)c1,3.28% (inactive)
13,O=C(O)[C@@H](O)[C@H](O)C(=O)O,2.76% (inactive)
14,CSc1nc2nc3c(cn2n1)C(=O)CC(c1ccccc1)C3 (configuration not stated),2.71% (inactive)
15,CC(C)(C)OC(=O)N/N=C\c1ccc[nH]1,-8.2% (inactive)
16,Cc1ccc(-c2cc(O)cc3sc(=O)oc23)cc1C,-5.89% (inactive)
17,O=C1N=c2ccccc2=C1c1sc(NS(=O)(=O)Cc2ccccc2)nc1O,5.63% (inactive)
18,Cc1cccc(C)c1NC(=S)N/N=C1\CC2CC=CC12 (configuration not stated),14.2% (active)
19,CC(=O)N1C(Nc2ccc(Cl)cc2)CCN1c1ccccc1 (configuration not stated),13.2% (active)
20,COc1cc(/C=C2/SC(=Nc3ccc(O)cc3)NC2=O)ccc1O,35.3% (inactive)
21,O=C(/C=C/c1ccco1)Oc1cccc2cccnc12,14.7% (active)
22,Cn1nc(-c2ccccc2)c(C(=O)NC(C(=O)O)c2ccccc2)c1Cl (configuration not stated),1.91% (inactive)
23,COc1ccc(NC(=O)/C(Cl)=C(/Cl)S(=O)Cc2ccc(Cl)cc2)cn1 (configuration not stated),11.8% (inactive)
24,Cc1cc(NCC2CCCO2)n2c(nc3ccccc32)c1C#N (configuration not stated),12.8% (active)
25,O=C1CN(c2ccc(Cl)cc2)C(=O)CN1NC(=S)Nc1ccc(Cl)cc1,-0.02% (inactive)

row,Structure (SMILES),inhibition
1,N#C/C(=C\c1ccc(Cl)c([N+](=O)[O-])c1)c1ccccn1,-1.14% (inactive)
2,Cc1nc2cc(NC(=O)NCc3ccc4c(c3)OCO4)ccc2o1,0.01% (inactive)
3,Cc1ccc(NC(=O)CN2C(=O)S/C(=C\c3cccn3-c3cccc(C(=O)O)c3)C2=O)cc1C,6.74% (inactive)
4,CC1=CC(C)(C)N(C)C(=O)N1c1ccc(Cl)cc1,-0.04% (inactive)
5,Cc1cccc(N2C(=O)NC(=O)/C(=C/c3ccc(-c4ccc(C(=O)O)c(Cl)c4)o3)C2=O)c1,-1.08% (inactive)
6,CN(C)S(=O)(=O)c1ccc(C(=O)NCc2ccco2)cc1,7.54% (inactive)
7,COC(=O)/C=C/c1ccc(-n2cncn2)cc1,0.5% (inactive)
8,COc1cccc(OC)c1C(=O)N1CCN(Cc2ccccc2C(F)(F)F)CC1,3.68% (inactive)
9,O=C(c1ccc2c(c1)OCO2)N1CCC2(CC1)OCCO2,5.09% (inactive)
10,CC(C1CC2CCC1C2)n1c(-c2ccco2)n[nH]c1=S (configuration not stated),-2.34% (inactive)
11,N=C1/C(=C/c2cccn2CCOc2ccccc2)C(=O)N=C2SC=C(c3ccccc3)N12,2.69% (inactive)
12,Cc1ccc(NC(=O)CC2=NC(=O)C(CC(=O)Nc3ccccc3C)S2)cc1 (configuration not stated),0.67% (inactive)
13,CCCN1C(=O)c2cc(C(=O)Nc3ccccc3OC)ccc2C1Nc1ccccc1OC (configuration not stated),-4.43% (inactive)
14,O=C(O)CCCN1C(=O)c2ccc(C(=O)c3cccc([N+](=O)[O-])c3)cc2C1=O,2.64% (inactive)
15,COC(=O)c1sc(N2C(=O)C(=O)/C(=C(/O)c3ccc(C)cc3)C2c2ccco2)nc1C (configuration not stated),-0.75% (inactive)
16,CCOC(=O)c1ccc(NC(=S)N2CCC(C(N)=O)CC2)cc1,6.36% (inactive)
17,CCNCCNc1ccc(Cl)cc1[N+](=O)[O-],0.23% (inactive)
18,Nc1nc2ccccc2cc1S(=O)(=O)c1ccccc1,-5.35% (inactive)
19,O=C1C=C(N2CCOCC2)C2(CCCCC2)O1,-4.46% (inactive)
20,Cc1ccc(-n2nc3c(c2NC(=O)c2cccs2)CSC3)cc1,19.6% (active)
21,Clc1ccc(-c2csc(Nc3cccnc3)n2)cc1,-1.87% (inactive)
22,O=C(COC(=O)c1ccc(Cl)c([N+](=O)[O-])c1)Nc1ccccc1OC(F)F,0.84% (inactive)
